Assay outcomes as filed in PubChem.
HT1080NT lethal: kills 2HG-producing HT-1080-NT fibrosarcoma cells. HT-1080-NT fibrosarcoma viability, CellTiter-Glo ATP luminescence, 48 h. Potency, µM (doses to about 46.1 µM), for the others: at the highest dose activity, negative = less viability, actives largely listed as cytotoxic. 360,000 tested, 1.6% active. AID 686970;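 further: NT is the 2HG producing partner of a matched IDH1 knockdown line; 0% = DMSO-treated cells and -100% = media-only wells without cells; nearly all actives have a fitted effect of over 55% in size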
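Viability by CellTiter-Glo luminescence after 48 h compound exposure at 37C of HT-1080-NT cells (750/well, RPMI, 5% FBS). % activity scaled between DMSO wells and medium-only wells, then curve-fitted and categorized by curve class.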
KB-3-1 cytotox: kills parental KB-3-1 adenocarcinoma cells | Potency, µM (series often up to 46.1 µM), usual class: cytotoxic | AID 1347075 | 400,000 tested, 1.4% active | KB-3-1 viability, CellTiter-Glo ATP luminescence, 72 h; further: nearly all actives have a fitted effect of over 60% in size
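Screening of KB-3-1 cells (DMEM, 10% FBS, phenol-red free) ran from lowest to highest compound concentration; after 72 h at 37 °C viability was read luminescently and curves fitted.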
DT40 TDP1 no CPT: qHTS for Inhibitors of human tyrosyl-DNA phosphodiesterase 1 (TDP1): qHTS in cells in absence of CPT; 420,000 tested, 15% active; DT40 Tdp1-/- hTDP1 cells, no CPT, ATP luminescence, 48 h; AID 686978, 2013; Potency, µM (top dose mostly 46.2 µM), for the others: at the highest dose activity change, negative = growth inhibition, most hits filed as inhibitors; further: nearly all actives have a fitted effect of over 55% in size
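Chicken DT40 Tdp1-/- cells complemented with human TDP1, screened without camptothecin (DMSO vehicle only), 400 cells/well. Compounds pin-transferred, cells incubated at 37 °C for at least 48 hr. Growth read as ATP-dependent luminescence (CellTiter-Glo, 30 min at RT).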
KB-V1 MDR tox: KB-V1 MDR subline cytotoxicity; Potency, µM (doses to about 46.1 µM), usual class: cytotoxic; 400,000 tested, 3.4% active; KB-V1 MDR cells viability, CellTiter-Glo, 72 h; further: nearly all actives have a fitted effect of over 60% in size
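KB-V1 cells (P-gp-expressing MDR subline of KB-3-1) in phenol-red-free DMEM with 10% FBS were exposed to library compounds over a concentration series for 72 h at 37 degrees C. Viability read by CellTiter-Glo luminescence; concentration-effect curves fitted after normalization.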
DT40 TDP1 CPT: growth inhibition of DT40 Tdp1-/-;hTDP1 cells with camptothecin (screen for TDP1 inhibitors); 420,000 tested, 12% active; Potency, µM (highest dose often 46.2 µM), for the others: top-dose activity change, negative = growth inhibition, usual class: inhibitors; AID 686979; chicken DT40 Tdp1-/-;hTDP1 cells + 20 nM CPT, ATP luminescence, 48 h; further: nearly all actives have a fitted effect of over 55% in size
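Chicken DT40 Tdp1-/- cells stably complemented with human TDP1 were seeded at 400 cells/well in medium containing 20 nM camptothecin, exposed to pin-transferred compounds, and grown at 37 °C for at least 48 hr. Viability was read as ATP luminescence.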
HT1080 IDH1KD tx: toxicity to HT-1080 IDH1 knockdown cells (counter line) | HT-1080 IDH1 knockdown viability, ATP luminescence, 48 h | 360,000 tested, 2% active | Potency, µM (doses to about 46.1 µM), for inactives: at the top dose activity, negative = toxicity, usual class: cytotoxic;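 further: 0% = DMSO wells and -100% = cell-free medium wells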
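Viability of IDH1-knockdown HT-1080 fibrosarcoma cells was assessed by CellTiter-Glo after 48 h at 37 °C with titrated compound; concentration-effect curves were classified by fit quality and response size.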
* hit, by the source's call; i = inactive; ? = inconclusive; / = not tested or not shown; [ ] = another dose, or the depositor's remark. Sampled rows, rich in hits. Any-hit rate of the full collection: about 19%. The call rests on the fitted dose curve; in most records, active means well fitted curve in the direction sought with a large enough effect; inconclusive means small, poorly fitted or top-dose-only effect, or another doubt; inactive means no such curve, though single readings can be large; an effect the other way counts as inactive or inconclusive. Unless noted, on the % scale 0 is the no-effect control and ±100 the full control effect; potency means the concentration at half of the fitted maximal effect.

SMILES	HT1080NT lethal	KB-3-1 cytotox	DT40 TDP1 no CPT	KB-V1 MDR tox	DT40 TDP1 CPT	HT1080 IDH1KD tx
O=C1Nc2c(Cl)cc(Cl)cc2C1=O	-6%	i	10µM*	i	7.3µM*	?
COc1ccc(NC(=O)Cn2nnc(-c3ccccc3NC(=O)c3ccco3)n2)cc1	?	4.1µM*	2.6µM*	?	2.9µM*	?
O=C(CN1C(=O)/C(=C/c2ccc(F)cc2)SC1=S)N1CCN(CCc2ccccn2)CC1	-13%	i	2.3µM*	i	6.5µM*	-9%
O=C(Cc1ccc(F)cc1)N1CCOCC1	7%	i	-5%	?	19%	11%
COc1ccc(OC)c(S(=O)(=O)N(C)CC(=O)N2CCCCC2)c1	1%	i	4%	i	2%	-1%
CC(=O)[C@H]1CC[C@H]2C3CC=C4C[C@@H](O)CC[C@]4(C)C3CC[C@]12C (some centres not stated)	/	/	14%	/	6%	/
CCOC(=O)[C@]12CCC=C1N(Cc1cccc3ccccc13)C(=O)[C@H](CC(=O)N1CCC(c3ccccc3)CC1)C2	3%	i	?	?	?	0%
CSCCNC(=O)C1(C)CCN1C(=O)c1ccc(C(C)(C)C)cc1 (configuration not stated)	3%	i	15µM*	i	18µM*	-15%
CN=C(Nc1ccc2c(c1)OCO2)SC1CC(=O)N(c2ccccc2)C1=O (configuration not stated)	-15%	i	-7%	18µM*	-26%	-12%
Cc1onc(-c2ccccc2)c1C(=O)Nc1nc2c(s1)CCCC2	-12%	?	?	?	?	-17%
CC1=C(C(=O)OCC2CCCCC2)C(c2ccc(Cl)cc2Cl)CC(=O)N1 (configuration not stated)	/	i	21µM*	i	?	/
CCCCNc1oc(-c2cccs2)nc1S(=O)(=O)c1ccccc1	5%	?	?	15µM*	-11%	?
O=C(NCc1cccs1)c1ccc(Cn2c(SCc3ccccc3)nc3cccnc32)cc1	/	i	26µM*	i	?	/
O=C1C2CCCCC2C(=O)N1c1ccc(NC2CCN(Cc3ccccc3)CC2)c([N+](=O)[O-])c1 (configuration not stated)	19%	i	?	?	?	-7%
CN(C)C(=O)COC(=O)c1cccnc1Nc1ccccc1F	9%	i	1%	16µM*	-2%	11%
C=C1CCN([C@@H](Cc2ccccc2)C(=O)NCc2ccccc2)S(=O)(=O)c2ccccc21	0%	i	?	i	-24%	0%
C[C@H](CO)N1C[C@H](C)[C@@H](CN(C)S(=O)(=O)c2ccccc2)Oc2c(NC(=O)Nc3ccc(C(F)(F)F)cc3)cccc2C1=O	?	?	16µM*	i	?	?
O=C(c1ccc(-c2ccc(Cl)cc2)o1)N1CCN(S(=O)(=O)c2cccs2)CC1	-6%	i	?	?	?	-4%
CCN1CCN(CCCNC(=O)c2ccc(/C=C3/Sc4ccccc4N(Cc4ccccc4F)C3=O)cc2)CC1	18µM*	?	15µM*	i	16µM*	15µM*
COc1ccc(CCNC(=O)Cc2c(C)c3cc4c(C(C)(C)C)coc4c(C)c3oc2=O)cc1OC	/	/	8.2µM*	/	6.5µM*	/
c1ccc2c(c1)CCc1c-2nc2ccccc2c1N1CCOCC1	0%	i	?	i	12µM*	-20%
O=C(NC1CCCC1)C(c1ccccn1)N(C(=O)c1csnn1)C1CC1 (configuration not stated)	-10%	i	-28%	i	-21%	-6%
Cc1ccc(C(=O)/C=C/c2cc(Br)cc(Br)c2O)o1	?	i	29µM*	i	-21%	?
CC(Oc1ccccc1F)C(=O)NNC(=O)CC(C)c1ccccc1 (configuration not stated)	-3%	i	-3%	i	7%	-3%
COc1ccc(C(=O)c2cn(Cc3cccc(C)c3)c3cc4c(cc3c2=O)OCCO4)cc1OC	/	i	21µM*	i	?	/
SMILES	HT1080NT lethal	KB-3-1 cytotox	DT40 TDP1 no CPT	KB-V1 MDR tox	DT40 TDP1 CPT	HT1080 IDH1KD tx
Cc1ccc(NC(=O)COC(=O)C(CC(C)C)N2C(=O)C3CC=CCC3C2=O)c(C)c1 (configuration not stated)	0%	i	-21%	i	-8%	-2%
Cc1noc(C)c1CSCC(=O)Nc1cc(C(F)(F)F)ccc1N1CCOCC1	-3%	i	-27%	3.7µM*	-19%	-1%
CCN(CC)C(=O)C1=C(C)N(Cc2ccc(C(C)(C)C)cc2)C(=O)C(CC(=O)NCc2ccco2)C1 (configuration not stated)	-12%	i	23µM*	?	?	1%
CN1C[C@@H]2[C@@H]3C(=O)N(Cc4ccccc4)C(=O)[C@@H]3[C@](Cc3ccccc3)(C1=O)N2C(=O)c1ccccc1	-2%	i	?	i	?	-3%
O=C1C(=O)N(c2ccccn2)C(c2cccc([N+](=O)[O-])c2)/C1=C(/O)c1ccc(Br)cc1 (configuration not stated)	-10%	i	11%	i	-5%	-4%
COc1cccc(C(C)(O)c2nc(-c3ccc(OC)c(OC)c3)cs2)c1 (configuration not stated)	-21%	i	?	i	?	?
O=C(c1cc(COc2ccc(F)cc2F)on1)N1CCSCC1	19%	i	-24%	i	14%	17%
O=C1c2ccccc2C(=O)N1CCc1csc(-c2ccccc2)n1	-2%	?	-8%	16µM*	-5%	-3%
CCOC(=O)c1c(C)[nH]c(C(=O)CN2C(=O)NC(C)(C)C2=O)c1C	3%	i	-2%	i	4%	10%
CC1CCN(c2ccc(C(=O)Nc3ccc4c(c3)OCO4)cc2[N+](=O)[O-])CC1	-15%	i	9.2µM*	?	10µM*	?
CCc1nc2c(OCc3c(C)noc3C)cccn2c1N(C=O)Cc1ccccc1	23%	i	21µM*	i	?	8%
CCCCC[C@@H](C)N1C[C@@H](COCc2ccccc2)Oc2cc(N3CCC[C@@H]3COC)ccc2S1(=O)=O	-28%	i	16µM*	i	?	-15%
CCc1ccc(-n2nc3ccc(NC(=O)c4ccc(C#N)cc4F)cc3n2)cc1	/	i	/	i	/	/
CC(C(=O)Nc1ccc(OCc2ccccc2)cc1)N1CCCC1 (configuration not stated)	-19%	i	?	i	14%	?
CCC(=O)c1ccc(N2CCN(S(=O)(=O)c3ccccc3)CC2)c(F)c1	-1%	i	?	i	-24%	14%
